{"source": "PubChem BioAssay (Tox21)", "note": "Records with an inconclusive call do not appear. Activity calls are given as the source filed them. Calls come from the whole dose curve; as a rule, active = well fitted cell-killing curve with a large enough effect in the repeat runs; inconclusive = weak or mixed curves; inactive = flat fitted curve, though single readings scatter."}
{"assay": "qHTS assay to identify small molecule antagonists of the estrogen related receptor (ERR) signaling pathway - cell viability counter screen (AID 1224818);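 note: viability measured after 17.5 h of compound exposure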", "conditions": "ERR reporter cell line viability counter screen; series mostly up to 46.1 µM", "source_text": "National Center for Advancing Translational Sciences [NCATS]\nNIH Chemical Genomics Center [NCGC]\nU.S. Environmental Protection Agency [EPA]\nNational Institutes of Environmental Health Sciences [NIEHS]\nNational Toxicology Program [NTP]\nU.S. Food and Drug Administration [FDA]\nEstrogen related receptors (ERRs), the first orphan nuclear receptors discovered, play an important role in the control of cellular energy metabolism. ERRs are required for high-energy production in response to the environmental challenges. ERR-alpha was also identified as an adverse marker for breast cancer progression; ERR-alpha-positive tumors have a poor prognosis. To screen and to identify environmental compounds that perturb the ERR signaling pathways could provide valuable information for potential therapeutic or preventive measures in the treatment of metabolic disease. To differentiate true ERR antagonists or agonist from cytotoxic substances, the assay is multiplexed with cell viability assay.\nTox21 Assay Protocol Summary:\nThe ERR cells were dispensed at 2,000 cells/5 ul/well in 1536-well white plates using a Multidrop dispenser. After the assay plates were incubated at a 37 C/5% CO2 incubator for 6 hours, 23 nL of compounds dissolved in DMSO, positive and negative controls or DMSO only was transferred to the assay plate by a pin tool. The plates were incubated at 37 C for 17.5 hours. 1 ul/well of CellTiter-Fluor reagent was added into the assay plates using a Flying Reagent Dispenser. After 30 min incubation at 37 C/5% CO2, the fluorescence intensity in the plates was measured using a ViewLux plate reader."}
{"smiles": "Cc1oncc1C(=O)Nc1ccc(C(F)(F)F)cc1", "outcome": "inactive"}
{"smiles": "C[N+](C)(C)CCOC(N)=O", "outcome": "inactive"}
{"smiles": "CNCCCC1c2ccccc2C=Cc2ccccc21", "outcome": "inactive"}
{"smiles": "Cc1nc2ccccn2c(=O)c1CCN1CCC(C(=O)c2ccc(F)cc2)CC1", "outcome": "inactive"}
{"smiles": "COc1cc2c(cc1OC)-c1cc(=Nc3c(C)cc(C)cc3C)n(C)c(=O)n1CC2", "outcome": "inactive"}
{"smiles": "COC(=O)Nc1nc2ccc(C(=O)c3cccs3)cc2[nH]1", "outcome": "inactive"}
{"smiles": "CCCc1c(OCCCOc2ccc(OCC(=O)O)cc2)ccc(C(C)=O)c1O", "outcome": "inactive"}
{"smiles": "O=C(O)c1cccnc1C(=O)O", "outcome": "inactive"}
{"smiles": "CCc1cccc(N(C)C(N)=Nc2cccc3ccccc23)c1", "outcome": "inactive"}
{"smiles": "CCN(CC)CCNC(=O)c1ccc(NC(C)=O)cc1", "outcome": "inactive"}
{"smiles": "C(=C\\c1ccccc1)/CN1CCN(C(c2ccccc2)c2ccccc2)CC1", "outcome": "inactive"}
{"smiles": "Cc1ccccc1N1C(=O)c2cc(S(N)(=O)=O)c(Cl)cc2NC1C", "note": "(stereo not drawn)", "outcome": "inactive"}
{"smiles": "CCC1(C)CC(=O)NC1=O", "note": "(stereo not drawn)", "outcome": "inactive"}
